HCV inh: blocks hepatitis C virus; Huh7.5.1 HCVcc-Cre infection, luciferase reporter, 44 h; Potency, µM (highest dose often 41.8 µM), for the others: at the top dose activity change, negative = inhibition, usual class: inhibitors; actives 3.4% (n = 340,000); further: potency means the concentration at half of the fitted maximal effect; on the % scale 0 is the no-effect control and ±100 the full control effect
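Antiviral activity was scored by luciferase reporter output from cells infected with HCVcc-Cre (~0.5 moi) in presence of compound, 44 h infection period, cells seeded 1,000/well 4 h prior.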
HCMV inh: blocks human cytomegalovirus replication. HFF cells, HCMV-luciferase reporter, 72 h; stronger effect = lower value. activity change, negative = inhibition, % at 57.5 µM. actives 4.5% (n = 410,000); in the data active means activity change below about -60%; inconclusive means no clear call, values can overlap the other calls; inactive means above about -39%; further: on the % scale 0 is the no-effect control and ±100 the full control effect
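Two-dose cell screen: HFF monolayers treated with compounds and infected with luciferase-expressing HCMV at 1 PFU/cell, 72 h at 37C, then lysed for luciferase measurement.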
Pf growth 48h: P. falciparum growth inhibition at 48 hours (one generation). P. falciparum luciferase growth in erythrocytes, 48 h. Potency, µM (series often up to 28.7 µM), for the others: at the highest dose activity change, negative = inhibition, usual class: inhibitors. actives 5.9% (n = 310,000). AID 504832; further: potency means the concentration at half of the fitted maximal effect; on the % scale 0 is the no-effect control and ±100 the full control effect
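Here the parasites carry a stable luciferase gene and grow inside erythrocytes in Albumax-based RPMI medium with compound for one erythrocytic cycle. Activity is scored as loss of luminescent signal.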
Pf growth 96h: inhibits malaria parasite growth, 96 h; P. falciparum luciferase reporter growth, 96 h; Potency, µM (top dose mostly 28.7 µM), inactives show at the highest dose activity change, negative = inhibition, most hits filed as inhibitors; actives 6.9% (n = 320,000); AID 504834; further: potency means the concentration at half of the fitted maximal effect; on the % scale 0 is the no-effect control and ±100 the full control effect
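Readout is luminescence from an integrated firefly luciferase in P. falciparum. Red cells, 2% hematocrit and 0.05% parasitemia final, were cultured with compound through two parasite generations (96 hours) at 37 C, 5% CO2.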
SARS PLP yeast: SARS-CoV PLP inhibition in yeast; S. cerevisiae expressing SARS-CoV PLpro, growth rescue; Potency, µM (top dose mostly 32.9 µM), for inactives: at the top dose activity, positive = growth rescue, most hits filed as activators; actives 0.19% (n = 330,000); calls by dose curve; further: potency means the concentration at half of the fitted maximal effect; 0% is about no effect; nearly all actives have a fitted effect of over 55% in size
Sm TGR inh: blocks Schistosoma mansoni thioredoxin glutathione reductase. actives 3% (n = 360,000). Q962Y6. purified TGR, DTNB reduction, TNB absorbance 405 nm. Potency, µM (top dose mostly 114 µM), without a hit: top-dose activity change, negative = inhibition, usual class: inhibitors; further: potency means the concentration at half of the fitted maximal effect; on the % scale 0 is the no-effect control and ±100 the full control effect; nearly all actives have a fitted effect of over 60% in size
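TGR 20 nM + NADPH 100 uM (dispensed conc.), cpd preinc 15 min RT; start with NADPH (500 uM addition) then DTNB (15 mM addition). Kinetic TNB absorbance, 405 nm filter. Four-parameter Hill fit across titration.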
The depositor's hits bear a star; [ ] = another dose, or the depositor's remark. Most compounds without a hit are left out; they make up all but 15% or so of the library. Unless noted, the call rests on the fitted dose curve; in most records, active means well fitted curve in the direction sought with a large enough effect; inconclusive means small, poorly fitted or top-dose-only effect, or another doubt; inactive means no such curve, though single readings can be large; an effect the other way counts as inactive or inconclusive.

Screening COC(C(=O)Nc1ccnn1C1CCN(Cc2ccc(C)s2)CC1)c1ccccc1 (stereo not drawn) returned HCV inh 5%, HCMV inh -5, Pf growth 48h 20%, Pf growth 96h 64%, SARS PLP yeast -2% and Sm TGR inh -8%.
`CCO[C@@H]1OC(C(=O)N2CCN(Cc3ccccc3)CC2)=C[C@H](c2ccccc2)[C@H]1CCCO` gave HCV inh -20%, HCMV inh 6, Pf growth 48h inconclusive, Pf growth 96h inconclusive, SARS PLP yeast -1% and Sm TGR inh -35%.
CCN(CCCl)c1cc(CN(C)C)cc(NC(=O)c2ccc(C(=O)Nc3cc(CN(C)C)cc(N(CC)CCCl)c3)cc2)c1 was read as HCV inh 1.4µM* and HCMV inh -101*.
For COc1ccccc1CNC(=O)C1CCN(S(=O)(=O)c2cccc3cccnc23)CC1 the results were HCV inh -7%, HCMV inh -71*, Pf growth 96h 70%, SARS PLP yeast -5% and Sm TGR inh 7%.
`CCOC(=O)c1cc(-c2ccccc2)n(CCC(=O)N2CCN(c3ccccn3)CC2)c1C` gave HCV inh 3%, HCMV inh -14, Pf growth 48h inconclusive, Pf growth 96h 13µM*, SARS PLP yeast -17% and Sm TGR inh -3%.
For CCN1C=C(Cc2cccs2)C2=C(C1)C(c1cccs1)C(C#N)=C(N)O2 (stereo not drawn) the results were HCV inh inconclusive, HCMV inh -36, Pf growth 48h inconclusive, Pf growth 96h -25%, SARS PLP yeast 3% and Sm TGR inh 22µM*.
Screening O=S(=O)(Cc1ccccc1)Cc1cnc(Cl)s1 returned HCV inh 21%, HCMV inh 6, Pf growth 48h -7%, Pf growth 96h 0%, SARS PLP yeast 5% and Sm TGR inh 40µM*.
Screening COc1ccccc1CNC(=O)c1cc(-c2ccccc2)nn1CC1CC(c2cccnc2)=NO1 (stereo not drawn) returned HCV inh -8% and HCMV inh 3.
`Cc1ccn(CCC(=O)N2CCCC(CCC(=O)NCc3ccc(F)c(F)c3)C2)n1` (stereo not drawn) gave HCV inh 9%, HCMV inh -1, Pf growth 48h -11%, Pf growth 96h 12µM*, SARS PLP yeast 3% and Sm TGR inh 1%.
For CCCCN(C)C(=O)CS(=O)(=O)Cc1nc(-c2cccc(OC)c2)oc1C the results were HCV inh -23%, HCMV inh -33, Pf growth 48h 30%, Pf growth 96h -2%, SARS PLP yeast 8% and Sm TGR inh 22µM*.
For COc1cccc(CN(Cc2ccccc2F)S(=O)(=O)c2ccc(S(=O)(=O)NCc3ccccc3)cc2)c1 the results were HCV inh 14%, HCMV inh -38, Pf growth 48h inconclusive, Pf growth 96h inconclusive, SARS PLP yeast 26% and Sm TGR inh 5%.
For NC(=O)c1ccc(NC(=O)c2ccc3c(c2)CCN3S(=O)(=O)c2ccccc2)cc1 the results were HCV inh inconclusive, HCMV inh 32, Pf growth 48h 0%, Pf growth 96h inconclusive, SARS PLP yeast 3% and Sm TGR inh 0%.
`COc1ccc(C2Nc3ccccc3C(=O)N2Cc2ccco2)cc1CN1C(=O)c2ccccc2C1=O` (stereo not drawn) gave HCV inh inconclusive, HCMV inh -17, Pf growth 48h 13µM*, Pf growth 96h inconclusive, SARS PLP yeast 2% and Sm TGR inh inconclusive.
Cc1ccc(C)c(N2CCN(C(=O)Cn3ncc4c(=O)oc5ccccc5c43)CC2)c1 was read as HCMV inh 0 and Sm TGR inh 8.9µM*.
`CCc1nc2ccc(C(=O)NCCCn3ccnc3)cn2c1N(C)CCCc1ccccc1` gave HCMV inh -32.
For COCCOC(=O)c1c(N)n(Cc2ccco2)c2nc3ccccc3nc12 the results were HCV inh -26%, HCMV inh 17, Pf growth 48h -4%, Pf growth 96h -27%, SARS PLP yeast 1% and Sm TGR inh 6%.
O=C(c1cc2ccccc2oc1=O)N(Cc1cccs1)Cc1cccs1 was read as HCV inh -11%, HCMV inh inconclusive, Pf growth 48h -16%, Pf growth 96h inconclusive, SARS PLP yeast -29% and Sm TGR inh -1%.
`COC(=O)c1ccccc1NC(=O)c1sc(N)nc1C` gave HCV inh -14%, HCMV inh -101*, Pf growth 48h -25%, Pf growth 96h 7%, SARS PLP yeast -3% and Sm TGR inh 3%.
For Cc1cccc(NC(=O)CCC2CCN(Cc3nccs3)CC2)c1 the results were HCV inh -15%, HCMV inh 0, Pf growth 48h -25%, Pf growth 96h 9.3µM*, SARS PLP yeast 6% and Sm TGR inh -18%.
`COc1ccc(/C=C\C(=O)c2c(O)ccc3c(C)cc(=O)oc23)cc1OC` gave HCV inh 10µM*, HCMV inh -94*, Pf growth 48h 9.3µM*, SARS PLP yeast 3% and Sm TGR inh -3%.
`CCCC(=O)N1CCCC(c2cc(C(=O)NCc3ccc(F)cc3)no2)C1` (stereo not drawn) gave HCMV inh -19.
`C#Cc1ccc([C@H]2C=C(C(=O)N3CCN(Cc4ccc5c(c4)OCO5)CC3)O[C@@H](OCc3ccc(CO)cc3)C2)cc1` gave HCV inh 14%[8.37 µM], HCMV inh 0, Pf growth 48h inconclusive, Pf growth 96h 3.3µM*, SARS PLP yeast -1% and Sm TGR inh inconclusive.
Screening Cc1ccc(CNC(=O)CS(=O)Cc2nc(-c3cccs3)oc2C)cc1 (stereo not drawn) returned HCV inh -15%, HCMV inh 16, Pf growth 96h -35%, SARS PLP yeast 4% and Sm TGR inh 25µM*.
COc1ccccc1C(=O)NNC(=O)c1ccc(C)cc1 was read as HCV inh 16%, HCMV inh 68, Pf growth 48h 62%, Pf growth 96h -77%, SARS PLP yeast -3% and Sm TGR inh -2%.
`CCOc1ccccc1C(=O)Nc1cc2c(cc1N1CCCC1)n(CC)c(=O)n2CC` gave HCV inh inconclusive, HCMV inh -35, Pf growth 48h inconclusive, Pf growth 96h -12%, SARS PLP yeast 3% and Sm TGR inh -4%.
